From PubChem BioAssay (Tox21)
Where “and” joins values, the source holds several entries; their conditions need not be identical. Identical values can stand only once. Records with an inconclusive call do not appear. Some compounds were tested as several samples or in several runs, with calls that do not always agree. Calls of active or inactive are those of the source. Unless noted, calls follow the shape of the dose curve; as a rule, active = well fitted curve in the direction sought with a large enough effect in the repeat runs; inconclusive = weak or mixed curves; inactive = no such curve, though single readings can be large; an effect the other way counts as inactive or inconclusive.

Key:
[1] = qHTS assay to test for compound auto fluorescence at 535 nm (green) in HEK293 cells (AID 720680)
[2] = qHTS assay to test for compound auto fluorescence at 460 nm (blue) in HEK293 cell free culture (AID 720681)
Procedure, shortened: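 Compounds were added to cell-free DMEM with 10% FBS and fluorescence read directly. The blue channel used 405 nm excitation and 460 nm emission, with triamterene as the reference fluorophore.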

[3] = qHTS assay to test for compound auto fluorescence at 535 nm (green) in HEK293 cell free culture (AID 720682)
Procedure, shortened: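 Measurement is a direct plate read of green fluorescence (485 nm in, 535 nm out) after compound addition to serum-supplemented DMEM lacking cells, with fluorescein used to express intensities.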

[4] = qHTS assay to test for compound auto fluorescence at 590 nm (red) in HEK293 cell free culture (AID 720683); also: potency is read from the fitted curve at half-maximal effect
Procedure, shortened: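 Cell-free wells of DMEM with 10% FBS received compound, and intrinsic fluorescence was read at excitation/emission 540/590 nm. Values expressed as equivalence to Rose Bengal sodium.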

[5] = qHTS assay to test for compound auto fluorescence at 590 nm (red) in HepG2 cell free culture (AID 720684); also: potency is read from the fitted curve at half-maximal effect
Procedure, shortened: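 Compound was pinned into wells holding MEM with 10% FBS and no cells, and red fluorescence was read at Ex/Em 540/590 nm. Signal is expressed as auto fluorescence equivalency relative to Rose Bengal sodium.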

[6] = qHTS assay to test for compound auto fluorescence at 460 nm (blue) in HepG2 cell free culture (AID 720685)
Procedure, shortened: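 Compound (23 nL) or DMSO pinned into cell-free MEM with 10% FBS; blue fluorescence read at 405/460 nm excitation/emission, expressed as auto-fluorescence equivalency to triamterene.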

[7] = qHTS assay to test for compound auto fluorescence at 535 nm (green) in HepG2 cell free culture (AID 720686); also: potency is read from the fitted curve at half-maximal effect
[8] = qHTS assay to test for compound auto fluorescence at 460 nm (blue) in HepG2 cells (AID 720687)
Procedure, shortened: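 HepG2 cells in MEM with 10% FBS, attached overnight at 37 C, were exposed to compound or DMSO for 1 hr at 37 C, 5% CO2. Blue fluorescence was read at 405/460 nm, with triamterene as reference fluorophore.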

[9] = target: Glucocorticoid receptor (Homo sapiens) (UniProt P04150); assay: qHTS assay to identify small molecule agonists of the glucocorticoid receptor (GR) signaling pathway (AID 720691; active = well fitted activation curve with a large enough effect in the signal ratio in the repeat runs, not every such curve was filed as active; the % refers to the signal ratio)
Procedure, shortened: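 GR-bla HeLa cells carrying a GRE-driven beta-lactamase reporter, exposed to compounds for 18 h at 37 C. Reporter activation read as fluorescence after 2 h with LiveBLAzer B/G FRET substrate at room temperature.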

[10] = target: Glucocorticoid receptor (Homo sapiens) (UniProt P04150); assay: qHTS assay to identify small molecule antagonists of the glucocorticoid receptor (GR) signaling pathway (AID 720692; active = well fitted inhibition curve with a large enough effect in the signal ratio in the repeat runs, not every such curve was filed as active; the % refers to the signal ratio; also: potency is read from the fitted curve at half-maximal effect)
Procedure, shortened: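 GR-bla HeLa cells carrying a GRE-driven beta-lactamase reporter received compound after 4 h plating, then dexamethasone (5 nM final). After 18 h at 37C, the FRET substrate was loaded for 2 h at room temperature and fluorescence read.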

[11] = qHTS assay to identify small molecule antagonists of the glucocorticoid receptor (GR) signaling pathway - cell viability counter screen (AID 720693); also: nearly all actives have a fitted effect of over 55% in size
[12] = qHTS assay for identifying genotoxic compounds that show differential cytotoxicity against isogenic chicken DT40 cell lines with known DNA damage response pathways - Rev3 mutant cell line (AID 743014); also: nearly all actives have a fitted effect of over 55% in size; also: potency is read from the fitted curve at half-maximal effect
[13] = qHTS assay for identifying genotoxic compounds that show differential cytotoxicity against isogenic chicken DT40 cell lines with known DNA damage response pathways - Rad54/Ku70 mutant cell line (AID 743015); also: nearly all actives have a fitted effect of over 60% in size; also: potency is read from the fitted curve at half-maximal effect
[14] = qHTS assay to identify small molecule antagonists of the androgen receptor (AR) signaling pathway - cell viability counter screen (AID 743033; also: nearly all actives have a fitted effect of over 45% in size; also: potency is read from the fitted curve at half-maximal effect)
[15] = qHTS assay to identify small molecule antagonists of the androgen receptor (AR) signaling pathway using the MDA cell line - cell viability counter screen (AID 743041; also: nearly all actives have a fitted effect of over 45% in size; also: potency is read from the fitted curve at half-maximal effect)
Procedure, shortened: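 MDA-kb2 AR-luc cells (MMTV-luciferase, AR/GR responsive) treated with compounds plus R1881 agonist for 16 h at 37C. CellTiter-Fluor added at 15.5 h; fluorescence read after 30 min in the same wells.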

[16] = qHTS assay for identifying genotoxic compounds that show differential cytotoxicity against isogenic chicken DT40 cell lines with known DNA damage response pathways - wild type cell line (AID 743012); also: nearly all actives have a fitted effect of over 60% in size; also: potency is read from the fitted curve at half-maximal effect
Procedure, shortened: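 Wild-type DT40 cells (300/well) exposed to compounds for 40 hours at 37 C/5% CO2. Viability read by CellTiter-Glo luminescence after 30 min at room temperature.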

[17] = target: Androgen receptor (Homo sapiens) (UniProt P10275); assay: qHTS assay to identify small molecule antagonists of the androgen receptor (AR) signaling pathway (AID 743035; active = well fitted inhibition curve with a large enough effect in the signal ratio in the repeat runs, not every such curve was filed as active; the % refers to the signal ratio)
Procedure, shortened: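 HEK293 cells stably carrying UAS-beta-lactamase reporter, 2,000/well, given compounds plus R1881 agonist and incubated 16 h at 37C. LiveBLAzer B/G FRET substrate then added for 2 h at room temperature before fluorescence reading.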

[18] = target: Androgen receptor (Homo sapiens) (UniProt P10275); assay: qHTS assay to identify small molecule agonists of the androgen receptor (AR) signaling pathway (AID 743036; active = well fitted activation curve with a large enough effect in the signal ratio in the repeat runs, with a control signal flat, not every such curve was filed as active; the % refers to the signal ratio)
Procedure, shortened: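 Beta-lactamase under UAS control, stably integrated in HEK293 GripTite cells, reports receptor activation. After 16 h compound treatment, cells received FRET substrate for 2 h at room temperature before fluorescence reading.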

[19] = target: Androgen receptor (Homo sapiens) (UniProt P10275); assay: qHTS assay to identify small molecule antagonists of the androgen receptor (AR) signaling pathway using the MDA cell line (AID 743042; also: nearly all actives have a fitted effect of over 55% in size)
Procedure, shortened: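 MDA-kb2 breast carcinoma cells carrying MMTV-luciferase (AR/GR responsive) were co-treated with compounds and the agonist R1881 for 16 h at 37C. Inhibition read as ONE-Glo luminescence; CellTiter-Fluor fluorescence measured in parallel for cytotoxicity.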

[20] = target: Androgen receptor (Homo sapiens) (UniProt P10275); assay: qHTS assay to identify small molecule agonists of the androgen receptor (AR) signaling pathway using the MDA cell line (AID 743040; also: nearly all actives have a fitted effect of over 20% in size)
Procedure, shortened: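 MDA-kb2 breast carcinoma cells carrying MMTV-luciferase (responsive to AR and GR), plated 5 h then treated 16 h with compounds at 37C, 0% CO2. Read-out was ONE-Glo luminescence after 30 min at room temperature.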

Measured: Potency
Tags tell the direction and shape of the fitted curve or compound fluorescence and quenching.

Chain of Glucocorticoid receptor (Homo sapiens) (P04150 whole entry, looked up): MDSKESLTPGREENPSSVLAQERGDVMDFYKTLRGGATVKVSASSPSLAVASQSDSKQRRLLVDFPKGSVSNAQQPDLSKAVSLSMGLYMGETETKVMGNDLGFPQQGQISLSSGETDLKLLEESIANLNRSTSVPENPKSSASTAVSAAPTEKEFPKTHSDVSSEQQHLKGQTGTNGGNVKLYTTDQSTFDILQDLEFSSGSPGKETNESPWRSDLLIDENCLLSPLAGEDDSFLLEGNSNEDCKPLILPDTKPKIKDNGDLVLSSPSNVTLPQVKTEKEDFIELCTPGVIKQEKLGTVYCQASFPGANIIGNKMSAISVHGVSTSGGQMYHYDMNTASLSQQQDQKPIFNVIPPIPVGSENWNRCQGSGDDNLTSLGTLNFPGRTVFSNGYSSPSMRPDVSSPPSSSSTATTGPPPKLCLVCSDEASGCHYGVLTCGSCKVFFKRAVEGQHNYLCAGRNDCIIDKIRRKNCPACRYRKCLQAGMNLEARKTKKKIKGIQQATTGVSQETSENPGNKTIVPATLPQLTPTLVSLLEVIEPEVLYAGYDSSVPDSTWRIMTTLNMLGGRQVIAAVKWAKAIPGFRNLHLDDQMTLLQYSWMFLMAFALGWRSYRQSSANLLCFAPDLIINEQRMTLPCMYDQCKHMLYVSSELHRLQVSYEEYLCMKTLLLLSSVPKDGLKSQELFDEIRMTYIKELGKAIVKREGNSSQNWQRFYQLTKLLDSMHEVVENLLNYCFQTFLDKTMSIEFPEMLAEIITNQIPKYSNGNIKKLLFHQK
Chain of Androgen receptor (Homo sapiens) (P10275 whole entry, looked up): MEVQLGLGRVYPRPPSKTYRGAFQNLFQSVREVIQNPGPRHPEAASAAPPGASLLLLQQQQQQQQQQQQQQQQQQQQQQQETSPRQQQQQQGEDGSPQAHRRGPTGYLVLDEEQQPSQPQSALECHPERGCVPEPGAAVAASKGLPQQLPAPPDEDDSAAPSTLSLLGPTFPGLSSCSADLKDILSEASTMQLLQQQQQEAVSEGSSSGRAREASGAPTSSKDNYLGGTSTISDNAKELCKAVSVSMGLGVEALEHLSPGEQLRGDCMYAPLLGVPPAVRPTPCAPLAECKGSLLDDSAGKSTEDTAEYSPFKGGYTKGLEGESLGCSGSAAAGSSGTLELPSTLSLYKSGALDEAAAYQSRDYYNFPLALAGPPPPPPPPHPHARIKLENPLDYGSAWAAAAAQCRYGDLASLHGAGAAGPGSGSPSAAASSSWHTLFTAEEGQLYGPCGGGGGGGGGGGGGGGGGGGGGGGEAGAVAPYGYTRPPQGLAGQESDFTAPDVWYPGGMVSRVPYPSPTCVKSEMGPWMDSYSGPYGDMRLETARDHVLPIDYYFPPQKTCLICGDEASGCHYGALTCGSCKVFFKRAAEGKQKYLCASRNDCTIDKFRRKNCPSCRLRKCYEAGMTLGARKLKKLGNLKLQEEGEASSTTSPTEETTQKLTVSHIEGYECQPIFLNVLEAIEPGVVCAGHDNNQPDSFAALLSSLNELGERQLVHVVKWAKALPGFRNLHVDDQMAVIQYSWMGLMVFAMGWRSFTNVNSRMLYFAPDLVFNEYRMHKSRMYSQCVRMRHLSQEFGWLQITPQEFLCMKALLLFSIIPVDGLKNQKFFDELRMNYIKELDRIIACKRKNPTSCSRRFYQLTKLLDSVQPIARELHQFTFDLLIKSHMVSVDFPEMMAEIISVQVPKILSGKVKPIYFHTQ

CCCCNS(=O)(=O)c1ccccc1
not listed: [16] | [17] | [18] | [19] | [20]
inactive: all other assays above

S=C(NC1CCCCC1)NC1CCCCC1
inactive and 61.1 µM (active): [12] | [13]
active: [14] 19.1 µM
not listed: [10] | [17] | [18] | [19] | [20]
inactive: all other assays above

O=[N+]([O-])c1ccc2c(c1)Cc1ccccc1-2
not listed: [10] | [16] | [17] | [18] | [19] | [20]
inactive: all other assays above

CC(CCC(=O)O)(c1ccc(O)cc1)c1ccc(O)cc1
not listed: [17] | [18] | [19] | [20]
inactive: all other assays above

Cc1ccc2c(n1)Oc1ccc(C(C)C(=O)OCC(=O)N(C)C)cc1C2 (stereo not given)
active: [16] 26.6 µM
not listed: [20]
inactive: all other assays above

CCCC(=O)O
not listed: [10] | [17] | [18] | [19] | [20]
inactive: all other assays above

CC(=O)C1(C)CC2=C(CCCC2(C)C)CC1C (stereo not given)
inactive and 54.5 µM (active): [13]
not listed: [11]
inactive: all other assays above

COc1c(Cl)c(Cl)c(Cl)c(Cl)c1Cl
not listed: [17] | [18] | [19] | [20]
inactive: all other assays above

OC(CCl)CCl
not listed: [16] | [17] | [18] | [19] | [20]
inactive: all other assays above

O=Cc1ccccc1O
not listed: [11] | [16] | [17] | [18] | [19] | [20]
inactive: all other assays above

O=C1OC2(c3cc(Br)c(O)c(Br)c3Oc3c2cc(Br)c(O)c3Br)c2c(Cl)c(Cl)c(Cl)c(Cl)c21
active: [4] 2 µM [fluorescent] and 14.1 µM [fluorescent] | [5] 1.78 µM [fluorescent] and 10 µM [fluorescent] | [7] 28.2 µM [fluorescent] | [15] 4.33 µM and 37.1 µM
49.1 µM (active) and inactive: [10]
not listed: [11] | [16] | [17] | [18] | [19] | [20]
inactive: all other assays above

CCCCOCCOCCO
not listed: [11] | [17] | [18] | [19] | [20]
inactive: all other assays above

C=CC(C)(CCC=C(C)C)OC(C)=O (stereo not given)
inactive and 54.5 µM (active): [12]
not listed: [16] | [17] | [18] | [19] | [20]
inactive: all other assays above

CN(C)CCC=C1c2ccccc2CCc2ccccc21
active: [12] 13.3 µM and 30.6 µM | [13] 13.3 µM and 54.5 µM
not listed: [10] | [15] | [16] | [17] | [18] | [19] | [20]
inactive: all other assays above

COC(=O)Nc1nc2ccc(S(=O)c3ccccc3)cc2[nH]1 (stereo not given)
active: [16] 9.44 µM and 6.85 µM | [12] 11.9 µM and 6.11 µM | [13] 13.3 µM and 8.63 µM
not listed: [10] | [17] | [18] | [19] | [20]
inactive: all other assays above
